This is an account of results in PubChem BioAssay (EPA / NIEHS).

Where a structure was tested more than once in an assay, its records may differ in their call. Activity calls are given as the source filed them. The calls were made as follows: active = hit-call score of the fitted dose curve at least 0.9, where 1 is the maximum; inactive = score below 0.9.

Read-out in the assay: Tissue Factor, F3 (gene 2152)
The experiment in a line: BSK_LPS_TissueFactor: BioMAP Diversity Plus: LPS Assay for Tissue Factor Biomarker Activity (AID 2283084). The conditions noted are these: primary human HUVEC with PBMC; actives raise or lower the signal. Here is the method:
BSK_LPS is a cell-based, multiplexed-readout assay that uses umbilical vein endothelium and peripheral blood mononuclear cells, a human vascular primary cell co-culture, with measurements taken at 24 hours after chemical dosing in a 96-well plate.BSK_LPS_TissueFactor is an assay component measured in the BSK_LPS assay. It measures CD142 Tissue Factor antibody related to regulation of gene expression using ELISA technology.Data from the assay component BSK_LPS_TissueFactor was analyzed into 1 assay endpoint. This assay endpoint, BSK_LPS_TissueFactor, was analyzed with bidirectional fitting relative to DMSO as the negative control and baseline of activity. Using a type of binding reporter, gain or loss-of-signal activity can be used to understand changes in the signaling as they relate to the gene F3. Furthermore, this assay endpoint can be referred to as a primary readout, because this assay has produced multiple assay endpoints where this one serves a signaling function. To generalize the intended target to other relatable targets, this assay endpoint is annotated to the cytokine intended target family, where the subfamily is coagulation factor.
The levels of cell surface (or secreted, indicated by the prefix "s") biomarker endpoints were measured by ELISA. Overt cytotoxicity to cells in confluent adherent cultures (all systems other than the BT system) was assessed by measuring total protein levels using sulforhodamine B (SRB) staining in parallel cultures at the time of biomarker measurements, indicated as SRB endpoints. For proliferation assays for adherent cell types, individual cell types are cultured at sub-confluence and relative cell numbers quantified by SRB staining at time points optimized for each system (48 h: 3C and CASM3C systems; 72 h: BT and HDF3CGF systems; 96 h: SAg system). SRB was performed by staining cells with 0.1% SRB after fixation with 10% TCA and reading wells at 560 nm.Viability and proliferation of PBMC (T cells) was quantified by Alamar Blue reduction for the SAg and BT systems. For PBMC viability (referred to as PBMC Cytotoxicity within the assay endpoint names), cells were plated (75,000/well in a 96-well plate) and then chemical samples added for 1 h before addition of activators, SEB and TSST-1 (20 ng/mL final concentration each). Cells were incubated for 90 h. Then, Alamar Blue (20 uL/well) (Invitrogen, Cat DAL1100) was added for 6 h, and the plates were read with a fluorescence microplate reader at 546/580 nm (excitation/emission). For PBMC proliferation, cells were plated and activated as above but incubated for only 16 h prior to addition of Alamar Blue. Plates were read after 6 h.
Turning to `c1ccc2ncccc2c1`, the result was inactive.

As for `O=C(Cl)C(F)(F)C(F)(F)C(F)(F)C(=O)Cl`, the result was inactive.

Take `CCCCCCOC(=O)CC(CC(=O)OCCCCCC)(OC(=O)CCC)C(=O)OCCCCCC`: the result was inactive.

With `CCCCCCCCCCCCCCO`, the AC50 is 33.3 µM (active).

For `c1ccc2cc3ccccc3cc2c1`, the outcome was inactive.

`O=C(NO)C1(NS(=O)(=O)c2ccc(Oc3ccc(F)cc3)cc2)CCOCC1`: the outcome was inactive.

Consider `OC[C@H]1O[C@@H]2O[C@H]3[C@H](O)[C@@H](O)[C@@H](O[C@H]4[C@H](O)[C@@H](O)[C@@H](O[C@H]5[C@H](O)[C@@H](O)[C@@H](O[C@H]6[C@H](O)[C@@H](O)[C@@H](O[C@H]7[C@H](O)[C@@H](O)[C@@H](O[C@H]1[C@H](O)[C@H]2O)O[C@@H]7CO)O[C@@H]6CO)O[C@@H]5CO)O[C@@H]4CO)O[C@@H]3CO`, for which the result was inactive.

On to `CCCCCCCC/C=C\CCCCCCCC(=O)OC[C@@H](O)[C@H]1OC[C@H](O)[C@H]1O`, for which the result was inactive.

Take `CCCCCCCC1CCC(=O)O1` (stereo not given): the outcome was inactive.

Take `COc1cc2c(c(OC)c1OC)-c1ccc(OC)c(=O)cc1[C@@H](NC(C)=O)CC2`: the outcome was inactive.

As to `FC(F)=C(F)C(F)(F)C(F)(F)C(F)(F)C(F)(F)C(F)(F)C(F)(F)F`, the outcome was inactive.

As to `Cn1cc[nH]c1=S`, the outcome was inactive.

In the case of `CCOC(N)=O`, the result was inactive.

Turning to `CCN(CC)C(=S)SSC(=S)N(CC)CC`, the AC50 is 27.6 µM (active).

On to `FC(F)(F)COC(OCC(F)(F)F)OCC(F)(F)F`, for which the result was inactive.

With `CNC(C)=O`, the outcome was inactive.

In the case of `OC(Cn1cncn1)(Cn1cncn1)c1ccc(F)cc1F`, the outcome was inactive.

As for `Nc1ccn([C@@H]2O[C@H](CO)[C@@H](O)[C@@H]2O)c(=O)n1`, the outcome was inactive.

Turning to `FC(F)C(F)(F)COCC1CO1` (stereo not given), the outcome was inactive.

On to `OC(O)(C(F)C(O)(O)C(F)(F)F)C(F)(F)F`, for which the AC50 is 0.308 µM (active) and the outcome was inactive.

With `FC(F)(F)C(F)(F)C(F)(F)C(F)(F)C(F)(F)C(F)(F)I`, the result was inactive.

As to `CC(C)C(=O)Nc1ccc([N+](=O)[O-])c(C(F)(F)F)c1`, the result was inactive.

Turning to `Cc1nc(-c2ccccn2)ncc1C(=O)Nn1cc(C)c2cc(F)ccc21`, the outcome was inactive.

Take `O=S(=O)(O)CCC(F)(F)C(F)(F)C(F)(F)C(F)(F)C(F)(F)C(F)(F)F`: the result was inactive.

For the molecule `c1ccc(C(O[C@@H]2CCCN(CCc3ccc4c(c3)OCO4)C2)c2ccccc2)cc1`, the result was inactive.

As to `C=CCc1cc(S(=O)(=O)c2ccc(O)c(CC=C)c2)ccc1O`, the AC50 was 32.7 µM (active).

Take `OCC(CO)(CO)CO`: the result was inactive.

Turning to `OCCC(F)(F)C(F)(F)C(F)(F)C(F)(F)F`, the result was inactive.

As to `CC[C@H](C)C(=O)O[C@H]1C[C@H](O)C=C2C=C[C@H](C)[C@H](CC[C@@H](O)C[C@@H](O)CC(=O)O)[C@H]21`, the result was inactive.

On to `Cc1cccc(O)c1C`, for which the outcome was inactive.

For the molecule `O=C1CN(N=Cc2ccc([N+](=O)[O-])o2)C(=O)N1`, the result was inactive.

Consider `CCCCCOC(C)=O`, for which the result was inactive.

Take `S=P(N1CC1)(N1CC1)N1CC1`: the outcome was inactive.

With `OCCNCCO`, the result was inactive.

In the case of `O=C(O)c1cccc(C[C@@H]2COc3ccc(OCc4nc5cc(F)ccc5s4)cc3[C@@H]2O)c1`, the outcome was inactive.

For the molecule `CC(C)CCCCCCOC(=O)C1CCCCC1C(=O)OCCCCCCC(C)C` (stereo not given), the result was inactive.

For `CCCCCCCCN(C)C`, the result was inactive.

Regarding `CC1(C)C(=O)N(Cl)C(=O)N1Cl`, the result was inactive.

With `CCCOc1ccc(S(=O)(=O)N2CCN(CC)CC2)cc1-c1nc2c(CC)n(Cc3ccccn3)nc2c(=O)[nH]1`, the result was inactive.
